Results from PubChem BioAssay AID504329 (Southern Research Specialized Biocontainment Screening …, 2011).
Out of some 340,000 compounds screened, about 1,000 (0.29%) were called active. Cut-off read from the data, not from the text of the source: inconclusive = inhibition above about 27% without an active follow-up result; inactive = below that. A selection follows. Results with a measured potency or affinity are listed apart.

Assay: H1N1 influenza NS1A inhibitors, functional cell based assay (AID 504329)
Settings: percent inhibition, at 12.5 µM, stronger effect = higher value
In the case of `CCN(CC)CCOc1ccccc1C(C)=O`, the inhibition is reported as -6.91% (inactive).
For `COc1ccc(CNC(=O)C(C)Sc2ccc(S(=O)(=O)N3CCOCC3)cn2)cc1` (centres undefined), the inhibition was -8.84% (inactive).
For `CN(C)C(=O)C(OC(=O)c1ccc2c(c1)CCCC2)c1ccccc1` (centres undefined), the inhibition was -4.12% (inactive).
In the case of `Nc1cc([N+](=O)[O-])ccc1OCc1ccccc1`, the inhibition is reported as -17.4% (inactive).
With `CC(=O)Nc1ccc(OCc2ccccc2)cc1[N+](=O)[O-]` the inhibition was -2.5% (inactive).
With `S=C(Nc1ccc(Cl)cc1)Nc1ccc2c(c1)OCCO2` the inhibition was -3.12% (inactive).
With `COc1ccc(OC)c(S(=O)(=O)Nc2c(C)cccc2C)c1` the inhibition was -4.66% (inactive).
In the case of `CC(=O)N(Cc1ccc(F)cc1)c1cccc(C)c1C`, the inhibition is reported as 5.28% (inactive).
With `CCCNC1=C(N(C(C)=O)c2cccc(F)c2)C(=O)c2ccccc2C1=O` the inhibition was -1.3% (inactive).
For `O=C1C(Cl)=C(NCCc2ccccc2)C(=O)c2ccccc21`, the inhibition was 28.7% (inactive).
In the case of `CN(CC(=O)NCCc1ccc(F)cc1)Cc1ccccc1`, the inhibition is reported as 0.42% (inactive).
With `O=C1C=C(Nc2ccc(Cl)cc2)CC(c2ccccc2)C1` (centres undefined) the inhibition was 1.69% (inactive).
In the case of `CC(C)CCN1C(Nc2ccccc2)=NC[C@@H]1Cc1ccccc1`, the inhibition is reported as -9.63% (inactive).
In the case of `COC(=O)c1cc2c(-c3ccccc3)c(C)c3ccccn3c-2c1C(=O)OC`, the inhibition is reported as 26.4% (inactive).
With `COC(=O)c1cc2ccccn2c2c(C(=O)OC)c(C(=O)OC)cc1-2` the inhibition was 16.8% (inactive).
For `CC(=O)NC1c2ccccc2C(=O)N1Cc1ccccc1` (centres undefined), the inhibition was -3.85% (inactive).
In the case of `O=[N+]([O-])c1cccc(/C=N/Nc2nc(NCc3ccccc3)nc(N3CCOCC3)n2)c1`, the inhibition is reported as 0.07% (inactive).
With `O=[N+]([O-])c1ccc(/C=N/Nc2nc(NCc3ccccc3)nc(N3CCOCC3)n2)cc1` the inhibition was -9.38% (inactive).
In the case of `COc1ccc(NC(=O)[C@H](CCS(C)(=O)=O)N2Cc3ccccc3C2=O)c(OC)c1`, the inhibition is reported as 28.3% (inactive).
In the case of `C[C@H](OC(=O)c1[nH]cnc1C(=O)N1CCN(C(=O)OC(C)(C)C)CC1)c1ccccc1`, the inhibition is reported as -7.71% (inactive).
For `CC1=NN(c2ccc(C(=O)O)cc2)C(=O)/C1=C/c1ccc(-c2ccccc2F)o1`, the inhibition was 23.6% (inactive).
In the case of `CC1=NN(c2ccc(Cl)c(C(=O)O)c2)C(=O)/C1=C\c1ccc(-c2ccc(C(=O)O)cc2)o1`, the inhibition is reported as 19.4% (inactive).
For `CC(=O)Nc1ccc(S(=O)(=O)N2CCC3(CC2)OCCO3)cc1`, the inhibition was 4.94% (inactive).
With `COC(=O)c1ccc(O)cc1` the inhibition was -1.72% (inactive).
For `COC(=O)c1ccc2nc(C)c(C)nc2c1`, the inhibition was -1.98% (inactive).
In the case of `COC(=O)c1ccc2c(c1)C(=O)/C(=C/c1ccc(O)cc1)O2`, the inhibition is reported as -8.68% (inactive).
For `COC(=O)c1ccc2c(c1)C(C)(C)C(/C=C/c1ccc(OC)c(OC)c1OC)=[N+]2C`, the inhibition was 4.08% (inactive).
With `CNC(=O)c1c(C)noc1C` the inhibition was -6.29% (inactive).
In the case of `Clc1ccc(SCc2cc(N3CCOCC3)nc(-c3ccccn3)n2)cc1`, the inhibition is reported as -0.35% (inactive).
With `Clc1ccc(SCc2cc(Cl)nc(-c3ccccc3)n2)cc1` the inhibition was 3.7% (inactive).
For `COc1ccccc1N/C=C(\C#N)c1nc2ccccc2[nH]1`, the inhibition was 10.7% (inactive).
With `C/C(=N\Nc1ccc(C(=O)O)cc1)c1ccc(Br)cc1` the inhibition was -17.3% (inactive).
In the case of `O=C(/C(=N\Nc1ccc(Br)cc1)Sc1nnnn1-c1ccccc1)c1ccccc1`, the inhibition is reported as 4.24% (inactive).
With `COc1ccc(N/N=C(/N=Nc2nc(C)cc(=O)[nH]2)c2ccccc2)cc1` the inhibition was 26.3% (inactive).
With `Cc1cc(=O)[nH]c(N=N/C(=N/Nc2ccc(O)cc2)c2ccccc2)n1` the inhibition was 13.6% (inactive).
With `COc1ccc(S(=O)(=O)N2CCOC2CNC(=O)C(=O)NCCc2ccccc2)cc1OC` (centres undefined) the inhibition was 2.48% (inactive).
With `Cc1ccc(C)n1-n1cnc2sc3c(c2c1=O)CCC3` the inhibition was 0.86% (inactive).
With `COc1ccccc1C(CNC(=O)c1ccc(S(=O)(=O)N2CCCCC2)cc1)N(C)C` (centres undefined) the inhibition was -6.72% (inactive).
For `O=C(O)C(Cc1ccccc1)N=C(NS(=O)(=O)c1ccccc1)c1ccccc1` (centres undefined), the inhibition was -1.07% (inactive).
For `CCOC(=O)C1CCN(Cc2c(O)ccc3ccccc23)CC1`, the inhibition was -4.79% (inactive).
For `Cc1ccc(C)c(S(=O)(=O)N2CCN(Cc3ccc(O)c4ncccc34)CC2)c1`, the inhibition was -17.5% (inactive).
With `CCOC(=O)C1CCN(Cc2ccc(OC)c(C)c2OC)CC1` the inhibition was 0.38% (inactive).
With `Cc1ccc(NCc2ccc(O)c3ncccc23)cc1C` the inhibition was -2.65% (inactive).
In the case of `OC1(C#CCN2CCCC2)CCCCC1`, the inhibition is reported as -3.16% (inactive).
With `Cc1ccc(F)cc1NC(=O)CSc1nnc(CNC(=O)c2ccco2)n1C` the inhibition was -10.7% (inactive).
For `N#CC(C#N)=C1NC(N)=C(C#N)C(c2ccccc2)=C1C#N`, the inhibition was -3.59% (inactive).
In the case of `CCc1cccc(OCC(=O)N(C)CC(=O)Nc2cccc(F)c2)c1`, the inhibition is reported as -9.68% (inactive).
For `CCOc1ccc(NC(=O)N(CCN2CCOCC2)Cc2ccc3c(c2)CCCN3CC)cc1`, the inhibition was 16.9% (inactive).
For `CCN1CCCc2cc(CN(CCN3CCOCC3)C(=O)Nc3ccc(C)c(C)c3)ccc21`, the inhibition was 22.9% (inactive).
With `O=c1ccc(/C=C/c2ccccc2)nn1Cc1ccc(F)cc1` the inhibition was 1.19% (inactive).
With `Cn1c(C(=O)O)cc2cc(Oc3ccccc3)ccc21` the inhibition was -27.7% (inactive).
For `O=C1CCC(=O)N1OCCOc1ccccc1`, the inhibition was 6.54% (inactive).
For `COc1ccc(/C=C/C(=O)OCC(=O)Nc2cccc(C(C)=O)c2)cc1`, the inhibition was -8.13% (inactive).
In the case of `O=[N+]([O-])c1ccc(Cl)cc1Sc1nc2ccccc2o1`, the inhibition is reported as 4.69% (inactive).
With `O=[N+]([O-])c1ccc(CSc2nc3ccccc3o2)cc1` the inhibition was 11.7% (inactive).
For `CCN(Cc1cnn(C)c1)C(=O)CC1C(=O)NCCN1Cc1cccc(OC)c1OC` (centres undefined), the inhibition was -0.14% (inactive).
For `C[N+]1=C(/C=C/Nc2ccccc2)C(C)(C)c2ccccc21`, the inhibition was -0.67% (inactive).
With `C[N+]1=C(/C=C/Nc2ccccc2Cl)C(C)(C)c2ccccc21` the inhibition was 3.87% (inactive).
With `O=c1c(-c2ccccc2)c(O)cc(-c2ccncc2)n1-c1ccc(Cl)cc1` the inhibition was 1.22% (inactive).
With `COc1cccc(OC)c1C(=O)Nc1sc2c(c1C(N)=O)CCN(Cc1ccccc1)C2` the inhibition was 0.91% (inactive).
For `O=[N+]([O-])c1ccc(C[n+]2cccc3c4ccccc4ccc32)cc1`, the inhibition was -5.37% (inactive).
For `O=[N+]([O-])c1ccc(C[n+]2cccc3ccccc32)cc1`, the inhibition was 2.93% (inactive).
With `O=C1C(NS(=O)(=O)c2cccs2)=C(N2CCN(Cc3ccccc3)CC2)C(=O)c2ccccc21` the inhibition was 13.7% (inactive).
With `CN1CCN(C2=C(NS(=O)(=O)c3cccs3)C(=O)c3ccccc3C2=O)CC1` the inhibition was -3.67% (inactive).
For `O=C1C(NS(=O)(=O)c2cccs2)=C(N2CCOCC2)C(=O)c2ccccc21`, the inhibition was 10.6% (inactive).
With `O=C1C(NS(=O)(=O)c2cccs2)=C(N2CCN(c3cccc(Cl)c3)CC2)C(=O)c2ccccc21` the inhibition was 19.4% (inactive).
With `CCOC(=O)N1CCN(S(=O)(=O)N2CCCC(C(=O)NCc3ccc(OC)cc3)C2)CC1` (centres undefined) the inhibition was -1.33% (inactive).
For `CCOC(=O)c1cnc2c(OC)cccc2c1N1CCN(c2ccccn2)CC1`, the inhibition was 3.27% (inactive).
For `CC(=O)OCCc1c(C)nc2nc[nH]n2c1=O`, the inhibition was -2.62% (inactive).
For `O=C(Cc1ccc(Cl)cc1)Nc1ccccc1C(=O)Nc1ccc(C(=O)O)cc1`, the inhibition was 9.57% (inactive).
For `O=C1CCN(S(=O)(=O)c2ccccc2)CCN1CCOCc1ccc(Cl)cc1`, the inhibition was -21.7% (inactive).
For `Cc1ccc(S(=O)(=O)NC(=O)Nc2ccc(F)cc2)cc1`, the inhibition was -6.14% (inactive).
For `Cc1ccc(S(=O)(=O)NC(=O)Nc2ccccc2)cc1`, the inhibition was -7.51% (inactive).
For `O=C(CCc1nnc(Cc2ccc(-c3ccccc3)cc2)o1)NCC1CC1`, the inhibition was -11.2% (inactive).
For `COc1ccc(CCN2CC(C(=O)Nc3ccccc3F)CC2=O)cc1OC` (centres undefined), the inhibition was -13.5% (inactive).
For `O=C(NCCCn1ccnc1)C(=O)NCC1OCCN1S(=O)(=O)c1ccc(Cl)cc1` (centres undefined), the inhibition was 13.8% (inactive).
For `O=C(NCCCn1ccnc1)C(=O)NCC1OCCN1S(=O)(=O)c1ccc(F)cc1` (centres undefined), the inhibition was 19.7% (inactive).
With `Cc1ccc(/C=C/C(=O)NC(C)c2ccccc2)cc1` (centres undefined) the inhibition was 2.36% (inactive).
For `O=C(CSCc1ccc([N+](=O)[O-])cc1)Nc1ccccc1C(=O)O`, the inhibition was -16.2% (inactive).
For `O=[N+]([O-])c1cc(Cl)ccc1N1CCOCC1`, the inhibition was 6.25% (inactive).
With `COc1cc([N+](=O)[O-])c(N2CCOCC2)c([N+](=O)[O-])c1OC` the inhibition was 3.06% (inactive).
In the case of `Cc1cccc(OC(=O)n2c(=S)oc3cc(Cl)ccc32)c1`, the inhibition is reported as 1.29% (inactive).
For `CC(C)[C@H](NC(=O)C1CCN(C(=O)[C@@H]2CCCN2)CC1)C(=O)NCc1ccc(F)cc1`, the inhibition was -5.22% (inactive).
In the case of `Cc1ccc(C(=O)NC(=S)/C=C2\N(C)c3ccccc3C2(C)C)cc1`, the inhibition is reported as 5.06% (inactive).
In the case of `COc1ccccc1C(=O)NC(=S)/C=C1/N(C)c2ccccc2C1(C)C`, the inhibition is reported as 22.9% (inactive).
In the case of `O=C(COc1cccc(NC(=O)c2cccs2)c1)c1ccc(F)cc1`, the inhibition is reported as -6.64% (inactive).
With `Cc1onc(-c2ccccc2)c1C(=O)NC(=S)NNC(=O)c1ccc(O)cc1` the inhibition was 22% (inactive).
In the case of `COc1ccccc1C(=O)NNC(=S)NC(=O)c1cccs1`, the inhibition is reported as 8.16% (inactive).
With `O=C(NNC(=O)c1ccccc1O)c1ccco1` the inhibition was -15.8% (inactive).
With `Cc1onc(-c2ccccc2)c1C(=O)NC(=S)NNC(=O)c1ccccc1O` the inhibition was 20.2% (inactive).
With `COc1ccc(C(=O)NC(=S)NNC(=O)c2ccccc2O)cc1` the inhibition was 0.2% (inactive).
In the case of `O=C(NC(=S)NNC(=O)c1cc2ccccc2cc1O)c1ccco1`, the inhibition is reported as 12.9% (inactive).
For `Cc1ccccc1C(=O)NNC(=S)NC(=O)c1cccs1`, the inhibition was -2.01% (inactive).
In the case of `O=C(NC(=S)NNC(=O)c1ccco1)c1ccc(F)cc1`, the inhibition is reported as 9.62% (inactive).
